# Results reported in PubChem BioAssay AID540301 (National Center for Advancing Translational Sciences (NCATS), 2011).
# This is one part of the list. Results filed as inconclusive are left out. Calls of active or inactive are those of the source. Calls follow the shape of the dose curve; as a rule, active = well fitted curve in the direction sought with a large enough effect; inconclusive = small, poorly fitted or top-dose-only effect, or another doubt; inactive = no such curve, though single readings can be large or run the other way.
# Assay: Inhibitors of DNA Polymerase Beta: Hit Validation in HIV-RT Assay
# Details: HIV-1 RT polymerase activity, counter-screen; series mostly up to 57.1 µM
# Excerpt: The base excision repair system in human cells is a target for therapeutic modulation of the response to irradiation treatment and DNA-damaging drugs. A key enzyme in this system is the bi-functional DNA polymerase known as DNA polymerase beta (pol b). […] Using an integrated approach involving discovery of small molecule probes for pol b via qHTS and validation by crystallography and kinetics along with cell-based validation experiments, we will test the hypothesis that base excision repair can be strategically modulated in human cells by targeting pol b. Thus, we anticipate the pol b-specific probes emerging from this research will serve as starting points in the development of clinical agents for use in down regulation of DNA base excision repair during therapeutic interventions against cancer.
# After the completion of the qHTS against the Molecular Libraries Small Molecular Repository (MLSMR), cherry picked compounds were confirmed in the primary qHTS pol beta assay and further characterized in several follow-up assays. To avoid compound promiscuity, we selected a completely unrelated viral polymerase to polymerase beta, HIV reverse transcriptase(RT) as a counter screen. There are distinct differences between the two polymerases, such as source of host and HIV RT is responsible for transcribing the virus' single stranded RNA into double-stranded DNA after entry into its host cell. […] To us, a favorable outcome in this assay is inactivity.
# NIH Chemical Genomics Center [NCGC]
# NIH Molecular Libraries Probe Centers Network [MLPCN]
# Assay Submitter (PI): Samuel Wilson, National Institute of Environmental Health Sciences (NIEHS), NIH
# A stepwise description of the 1536-well assay is shown in next Table. Three microliters of reagents (buffer in column 3 and 4 as negative control and 10 nM Pol beta in columns 1, 2, and 5-48) was dispensed into 1,536-well black solid-bottomed plate. Compounds (23 nL) were transferred via Kalypsys pin tool equipped with 1536-pin array (10 nL slotted pins, V&P Scientific, San Diego, CA). The plates were incubated for 15 min at room temperature, and 1 uL substrate (50 nM final concentration) were added to start the reaction and immediately read at 0 min read on Viewlux reader. The plate were further incubated for 10 min at room temperature, and then read on Viewlux again. Throughout the screen, reagent bottle and all liquid lines were chilled and made light-tight to minimize reagent degradation. All screening operations were performed on a fully integrated robotic system (Kalypsys, San Diego, CA) containing one RX-130 and two RX-90 anthropomorphic robotic arms (Staubli, Duncan, SC). Library plates were screened starting from the lowest and proceeding to the highest concentration, and a double-dipping step of the highest concentration was required to access higher concentrations of compounds. Vehicle-only plates, with DMSO being pin-transferred to the entire column 5-48 compound area, were inserted uniformly at the beginning and the end of each library in order to monitor for and record any shifts in the background, which can be affected by reagent dispensers or loss in enzyme activity overtime. Screening data were corrected, normalized, and concentration-effect relationships were derived by using publicly-available curve fitting algorithms developed in-house (http://ncgc.nih.gov/pub/openhts). A four parameter Hill equation was fitted to the concentration-response data by minimizing the residual error between the modeled and observed responses.
row,SMILES,outcome
1,O=C(c1cc2c(s1)CCC2)N1CCN(c2ccccc2)CC1,inactive
2,COc1cc([C@H](Cc2ccccc2)NC(C)=O)oc(=O)c1,inactive
3,O=C(Nc1ccc(S(=O)(=O)Nc2nccs2)cc1)c1cc(-c2ccncc2)nc2ccccc12,inactive
4,COc1ccc(Cc2nnc(NC(=O)Cc3cccs3)s2)cc1,inactive
5,Cc1c(CCC(=O)O)c(=O)oc2c(C)c(OCc3ccccc3Cl)ccc12,inactive
6,Cc1ccc2nc(-c3ccncc3)cc(C(=O)Nc3ccc(OC(F)F)cc3)c2c1,inactive
7,Cc1ccc(C(=O)Oc2coc(CSc3nnc(NC(=O)c4cccs4)s3)cc2=O)cc1C,inactive
